Screening data deposited in PubChem BioAssay by National Center for Advancing Translational Sciences (NCATS).
TDP1 inh = TDP1 (human) enzyme inhibition | recombinant TDP1, AlphaScreen DNA substrate cleavage | Potency, µM (highest dose often 130 µM), actives largely listed as inhibitors | 0.28% of 350,000 active | Q9NUW8; further: nearly all actives have a fitted effect of over 40% in size
Target sequence (Q9NUW8 whole entry, looked up): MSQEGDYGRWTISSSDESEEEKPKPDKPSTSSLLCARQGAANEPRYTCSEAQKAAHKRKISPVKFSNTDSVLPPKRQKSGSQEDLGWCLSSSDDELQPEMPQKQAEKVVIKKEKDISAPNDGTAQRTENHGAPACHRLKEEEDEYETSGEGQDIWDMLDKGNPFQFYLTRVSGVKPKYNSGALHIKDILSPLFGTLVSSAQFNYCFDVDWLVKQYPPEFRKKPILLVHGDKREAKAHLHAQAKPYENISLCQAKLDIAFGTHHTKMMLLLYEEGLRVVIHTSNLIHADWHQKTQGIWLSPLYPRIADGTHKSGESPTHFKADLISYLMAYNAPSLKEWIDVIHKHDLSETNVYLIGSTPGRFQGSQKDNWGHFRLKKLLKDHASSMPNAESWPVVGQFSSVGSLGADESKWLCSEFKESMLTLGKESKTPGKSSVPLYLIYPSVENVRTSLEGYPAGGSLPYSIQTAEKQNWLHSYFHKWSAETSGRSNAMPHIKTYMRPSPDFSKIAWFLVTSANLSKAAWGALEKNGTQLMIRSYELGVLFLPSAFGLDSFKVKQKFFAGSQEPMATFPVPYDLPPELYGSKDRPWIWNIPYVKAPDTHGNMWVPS
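Compounds were preincubated with Tdp1 (1 nM final) for 15 min at room temperature before substrate (15 nM final) started a 5 min reaction; beads (10 ug/ml final) were then added for 10 min before AlphaScreen detection.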
RORg inh = inhibitors of mouse ROR gamma transcriptional activity | P51450 | Drosophila S2 Gal4-RORgamma UAS-luciferase reporter, 20 h | Potency, µM (titrated, usually from 53.6 µM), usual class: inhibitors | 5.4% of 310,000 active; further: nearly all actives have a fitted effect of over 60% in size
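A Gal4/UAS one-hybrid system in insect cells: metallothionein-promoter Gal4–ROR gamma fusion plus Photinus luciferase reporter. Copper sulfate 700 uM final, 20 hr ambient incubation, luminescent detection after 10 min with reagent.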
TDP1 cell CPT = DT40-hTDP1 cell growth loss with CPT. 12% of 420,000 active. chicken DT40 Tdp1-/-;hTDP1 cells + 20 nM CPT, ATP luminescence, 48 h. Potency, µM (series often up to 46.2 µM), actives largely listed as inhibitors; further: nearly all actives have a fitted effect of over 55% in size
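Chicken DT40 Tdp1-/- cells complemented with human TDP1, 400 cells/well, exposed to compounds plus 20 nM camptothecin for at least 48 h at 37 C; viability read as ATP content by CellTiter-Glo luminescence.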
DT40 TDP1 no CPT = qHTS for Inhibitors of human tyrosyl-DNA phosphodiesterase 1 (TDP1): qHTS in cells in absence of CPT; Potency, µM (highest dose often 46.2 µM), actives largely listed as inhibitors; 15% of 420,000 active; AID 686978, 2013; DT40 Tdp1-/- hTDP1 cells, no CPT, ATP luminescence, 48 h; further: nearly all actives have a fitted effect of over 55% in size
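Stably hTDP1-transfected Tdp1-null chicken DT40 cells were treated with library compounds minus camptothecin and grown for at least 48 hr at 37 °C, after which cellular ATP was quantified by luminescence.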
VP16 counter = Gal4-VP16 reporter inhibition counter-screen; Drosophila S2 Gal4-VP16 UAS-luciferase, luminescence, 20 h; Potency, µM (doses to about 53.6 µM), actives largely listed as inhibitors; 3.5% of 310,000 active; AID 2546;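 further: Gal4-VP16 expression switched on by copper sulfate through the metallothionein promoter; nearly all actives have a fitted effect of over 50% in size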
Numbers stand for hits; . = inactive; ? = inconclusive; / = no result shown; [ ] = dose if it differs, or a comment. Shown are actives, neighbours in structure and some others; about 19% of the full set was active somewhere. The call rests on the fitted dose curve; in most records, active means well fitted curve in the direction sought with a large enough effect; inconclusive means small, poorly fitted or top-dose-only effect, or another doubt; inactive means no such curve, though single readings can be large; an effect the other way counts as inactive or inconclusive.

SMILES	TDP1 inh	RORg inh	TDP1 cell CPT	DT40 TDP1 no CPT	VP16 counter
CNc1nn(-c2cccc(Cl)c2)nc1N	.	.[0.365 µM]	?	2.06µM	/
COc1ccc(Cl)cc1NC(=S)NCc1ccccn1	.	?	?	?	?
Cc1c(N=C2NC(=O)/C(=C/c3ccc(O)cc3)S2)c(=O)n(-c2ccccc2)n1C	.	5µM	.	?	?
NS(=O)(=O)c1ccc(CCNc2nc3c(-c4cccc(F)c4)nnn3c3ccccc23)cc1	.	.	?	12µM	?
N#Cc1c(-c2ccco2)cc(-c2ccccc2)[nH]c1=O	/	.	.	.	.
CC(OCC(O)CN(C)Cc1nc2ccccc2c(=O)[nH]1)c1ccc(Cl)cc1 (stereo not given)	.	?	18.4µM	?	.
O=S(=O)(c1cccs1)N1CCC(CO)(Cc2cccc(F)c2)CC1	.	.	.	.	.
CCOc1ccccc1CNC(=O)CCCN1C(=O)c2cccnc2Oc2ccc(Cl)cc21	.	/	?	?	/
Cc1cccn2c(=O)c3cc(C(=O)NC4CCCCC4C)n(C)c3nc12 (stereo not given)	.	.	.	?	.
CC[n+]1ccc(/C=C2\Sc3ccccc3N2CCCS(=O)(=O)[O-])c2ccccc21	50µM	.	.	.	.
COC(C#CCCN(C)C)(c1ccccc1)c1ccccc1	.	.	.	.	.
COc1ccc(S(=O)(=O)Cc2ccc(C(=O)N3CCN(c4cccc(C)c4)C(C)C3)o2)cc1 (stereo not given)	.	.	5.2µM	5.2µM	.
CCOc1ccc2c(c1)c(=O)c(C(=O)c1ccc(CC)cc1)cn2CC(=O)Nc1ccccc1C	.	/	?	?	/
C#CC[N+](C)(C)CCCCCCCCCC	.	?	2.1µM	2.3µM	.
COc1cc(C2C3=C(CCCC3=O)Nc3ccc4ncccc4c32)ccc1O (stereo not given)	.	.	6.5µM	6.5µM	.
N#Cc1ccccc1OCC(=O)N(Cc1nnc(-c2ccccc2Cl)o1)C1CC1	.	/	?	16.4µM	/
COc1cc(C(=O)Nc2nc(-c3ccc(C)cc3)cs2)ccc1OCC(=O)N1CCOCC1	.	?	23µM	21µM	.
CCN(CC(=O)Nc1ccc(C#N)cc1)CC(=O)Nc1ccc2c(c1)OCCO2	/	/	.	?	/
C=CCNC(=S)Nc1ccc(OC(F)F)c(Cl)c1	.	?	.	?	?
O=C(CCc1ccccc1)NCc1ccncc1	/	.	.	.	.
Cc1cc(=O)n(C)c2ccccc12	.	.	.	.	.[10 µM]
Cc1cccnc1CNC(=O)C1(C)CCCN1CC(C)C (stereo not given)	/	/	15µM	15µM	/
CC(=O)NNC(=O)c1[nH]c2ccc(Cl)cc2c1-c1ccccc1	/	.	.	?	.
O=C(CCNC(=O)c1ccccc1Cl)Nc1nc(-c2ccc(F)cc2)cs1	.	?	?	?	.
CCOc1ccc(NC(=O)C(C)Sc2nccn2C)cc1 (stereo not given)	.	.	.	.	.
SMILES	TDP1 inh	RORg inh	TDP1 cell CPT	DT40 TDP1 no CPT	VP16 counter
CN(C)CCCNC(=O)C[C@H]1C[C@H](C(=O)N2CCCCC2)[C@@]2(C)c3[nH]c4cc(-c5ccco5)ccc4c3CCN2C1=O	.	/	?	?	/
O=S(=O)(c1cccc(F)c1)N1CCc2sccc2C1c1ccc(OC(F)(F)F)cc1 (stereo not given)	.	.	?	15µM	.
CCCCn1c(CNC(=O)C23CC4CC(CC(C4)C2)C3)nnc1SC(C)CC (stereo not given)	.	?	23µM	21µM	?
O=C(NCC1CCCO1)c1ccccc1-c1nc(-c2ccccc2F)no1 (stereo not given)	.	.	.	.	.
C[C@@H](C(=O)NCc1c(F)cccc1Cl)N1C(=O)N2CCc3c([nH]c4ccccc34)[C@@]2(C)C1=O	/	.	18.4µM	20.6µM	.
O=C(Nc1cccc(Cl)c1)c1ccc(F)c(S(=O)(=O)N2CCC3(CC2)OCCO3)c1	.	/	15µM	13µM	/
CN(C)C(CNC(=O)c1ccc(-c2ccccc2)cc1)c1ccccc1 (stereo not given)	.	.	?	18.4µM	.
Fc1ccc(NC(=S)NCCc2ccc(Cl)cc2)cc1	.	1.1µM	?	23µM	3.2µM
CCC(=O)Nc1nnc(S(=O)(=O)N(C)Cc2ccccc2)s1	.	/	.	.	/
Cc1nc(C(F)(F)F)ccc1C(=O)N1CCC(C)(C(=O)NS(=O)(=O)C2CC2)C1 (stereo not given)	/	/	.	.	/
COC(=O)C(Cc1ccccc1)NC(=S)NC(=O)c1ccccc1 (stereo not given)	.	3.2µM	?	18µM	?
COc1cc2c(cc1OC)C(SC)=NC1(CCCC1)C2	.	.	16.4µM	14.6µM	.
COc1ccc(OC)c(-c2cc(C(=O)N3CCc4ccccc4C3)no2)c1	.	?	.	?	?
COc1ccc(-c2noc(CN(C(=O)c3c(-c4ccccc4Cl)noc3C)C(C)C)n2)cc1	.	.	16µM	23µM	.
CCC(c1nnc(SCC(=O)Nc2ccc(Cl)cc2C(F)(F)F)n1C1CCCCC1)N(C)C (stereo not given)	.	.	.	?	.
Cc1cc(C(=O)Cn2cc(C(F)(F)F)ccc2=O)c(C)n1-c1ccccc1	.	.	?	?	?
NC(Cc1ccc(OC(F)F)cc1)C(=O)O (stereo not given)	.	.	.	.	.
CCC(Sc1ccccn1)C(=O)Nc1cccc([N+](=O)[O-])c1 (stereo not given)	/	15.8µM	.	?	?
CCNC(=S)NS(=O)(=O)c1ccc(CC)cc1	.	13µM	.	.	?
C[C@H]1CN([C@@H](C)CO)S(=O)(=O)c2ccc(Br)cc2O[C@H]1CN(C)C(=O)Cc1ccccn1	/	/	.	.	/
CCc1cccc(C)c1NC(=O)CCCSc1nc2ccccc2s1	.	.	18.4µM	16.4µM	.
Cn1c(=O)n(C)c2cc(S(=O)(=O)Nc3ccccc3C(=O)O)ccc21	?	.	.	.	.
O=C(NCCOc1ccccc1F)c1ccccc1SCc1ccc(F)cc1	.	.	.	.	.
COc1ccc(C(=O)NCC(c2cccnc2)N2CCc3ccccc32)cc1 (stereo not given)	.	/	9.2µM	?	/
CN(CCOc1ccccc1)C(=O)c1cc(S(=O)(=O)N2CCOCC2)c(Cl)cc1Cl	/	/	18µM	?	/
O=C(NCCS(=O)(=O)c1ccc(Br)cc1)c1ccc(F)cc1	.	.	.	.	.
O=S(=O)(c1ccc(Cl)s1)N1CCN(CCc2ccccc2)CC1	.	.	.	.	.
COc1cccc(/C=C/C(=O)OCC(=O)Nc2cc(C(F)(F)F)ccc2Cl)c1	.	.	.	.	.
